# NTMT1 inh = blocks human N-terminal methyltransferase 1 activity. NTMT1 MTase-Glo SAH luminescence, purified enzyme. Potency, µM (doses to about 114 µM), most hits filed as inhibitors. AID 1645870. actives 2.5% (n = 59,000). Q9BV86; note: nearly all actives have a fitted effect of over 65% in size
# HTT-AS act = activates huntingtin-antisense promoter activity | AID 1508624 | Potency, µM (doses to about 57.5 µM), hits mostly activators | actives 0.24% (n = 48,000) | HEK293 HTT-AS promoter firefly luciferase reporter, 24 h; response scale: percent change from vehicle, -100% = no light; note: nearly all actives have a fitted effect of over 55% in size
#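 Luminescence was read after Dual-Glo reagent and a 10 min room-temperature incubation. Values were normalized to vehicle (0% activity) and zero RLU (-100% activity). Reporter HEK293 cells had been exposed to compounds (up to 57.5 uM final) for 24 h.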
# FH mod = Identification of activators of human fumarate hydratase by quantitative high-throughput screening; AID 1347055, 2019; Fumarate hydratase, mitochondrial (Homo sapiens), P07954; Potency, µM (highest dose often 79.9 µM), actives largely listed as inhibitors; FH coupled MDH/diaphorase resazurin fluorescence, 15 min; actives 0.22% (n = 54,000); note: the screen sought activators but most active calls are inhibition curves; nearly all actives have a fitted effect of over 45% in size
# HTT prom inh = inhibitors of huntingtin promoter activity | HEK293 HTT promoter firefly luciferase reporter, 24 h | Potency, µM (series often up to 57.5 µM), usual class: inhibitors | actives 0.93% (n = 48,000); note: nearly all actives have a fitted effect of over 50% in size
#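 HEK293 luciferase promoter-reporter cells (2,500/well) plated 24 h, then compounds added at up to 57.5 uM final for 24 h at 37 °C. Firefly luminescence by Dual-Glo, normalized to vehicle (0%) and zero RLU (-100%).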
# CLK4 inh = confirmation of human CLK4 kinase inhibitors, SAR round 2 | recombinant Clk4, Kinase-Glo ATP luminescence, 4.5 h | Potency, µM (highest dose often 76.9 µM), hits mostly inhibitors | shares compounds with NTMT1 inh | actives 90% (n = 90)
# Sfp PPTase inh = inhibitors of Bacillus subtilis Sfp PPTase, optimization followup | shares compounds with NTMT1 inh | purified Sfp PPTase enzyme activity, qHTS | Potency, µM (titrated, usually from 114 µM), hits mostly inhibitors | actives 78% (n = 230) | AID 540350
# HM489 growth = reduces growth of B. subtilis HM489 strain | shares compounds with NTMT1 inh | B. subtilis HM489 (acpS-) growth, BacTiter-Glo, 5 h | Potency, µM (doses to about 114 µM), usual class: inhibitors | actives 50% (n = 220) | AID 540353
# Sfp PPTase gel = inhibitors of Bacillus subtilis Sfp PPTase, gel-based followup. shares compounds with NTMT1 inh. purified Sfp PPTase, gel-based product detection. Potency, µM (highest dose often 250 µM), most hits filed as inhibitors. actives 54% (n = 220)
# Sfp SAR2 = inhibitors of Bacillus subtilis Sfp PPTase, SAR round 2; shares compounds with NTMT1 inh; AID 602370; purified Sfp enzyme, PPTase activity, qHTS; actives 87% (n = 230); Potency, µM (doses to about 57.1 µM), usual class: inhibitors
# hGST A1-1 inh = hGST A1-1 enzyme inhibition, Sfp SAR counter-screen | shares compounds with NTMT1 inh | hGST A1-1 enzyme activity counter-screen, qHTS | Potency, µM (doses to about 114 µM), hits mostly inhibitors | 55 tested, under 10 active
# HSD17B4 counter = counter-screen for HPGD inhibitors: human HSD17B4 inhibition; shares compounds with NTMT1 inh; purified HSD17B4, estradiol/NAD+, NADH fluorescence; Potency, µM (series often up to 57.1 µM), actives largely listed as inhibitors; actives 10% (n = 230)
# ALDH1A1 counter = inhibits human ALDH1A1, off-target for HPGD inhibitors; Potency, µM (highest dose often 57.1 µM), hits mostly inhibitors; recombinant ALDH1A1, NADH fluorescence, propionaldehyde/NAD+; AID 743195; shares compounds with NTMT1 inh; actives 93% (n = 230)
# NNMT counter = blocks human NNMT methyltransferase. shares compounds with NTMT1 inh. NNMT MTase-Glo luminescence, SAH detection. Potency, µM (series often up to 57.1 µM), hits mostly inhibitors. actives 10% (n = 120). AID 1645878
# Target sequence (P40261 whole entry, looked up): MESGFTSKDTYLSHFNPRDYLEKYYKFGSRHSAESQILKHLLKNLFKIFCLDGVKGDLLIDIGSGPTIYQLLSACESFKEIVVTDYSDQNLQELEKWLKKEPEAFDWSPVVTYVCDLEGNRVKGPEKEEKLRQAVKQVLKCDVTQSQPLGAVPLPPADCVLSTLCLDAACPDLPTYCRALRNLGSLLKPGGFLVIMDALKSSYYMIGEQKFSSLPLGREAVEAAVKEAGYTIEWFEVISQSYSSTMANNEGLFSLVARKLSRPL
# Hits are given with their value; n = inactive; u = inconclusive; x = not tested or not shown. Only some compounds are listed: those with a hit (about 2.6% of all), similar ones and a draw of the others. Calls come from the whole dose curve; as a rule, active = well fitted curve in the direction sought with a large enough effect; inconclusive = small, poorly fitted or top-dose-only effect, or another doubt; inactive = no such curve, though single readings can be large; an effect the other way counts as inactive or inconclusive.
SMILES,NTMT1 inh,HTT-AS act,FH mod,HTT prom inh,NNMT counter,others
Cc1cc(O)c(-c2ccc([C@@H](C)CN(C)C)cc2)c2c1[nH]c(=O)c1sccc12,25µM,x,u,x,u,
Cc1oc2ncnc(N3CCOCC3)c2c1C(=O)N(Cc1ccccc1)C(C)C,u,n,n,n,x,
CCCCN(C)C(=O)Cn1nc(-c2ccc(F)cc2)ccc1=O,n,x,x,x,x,
Cc1cc(S(=O)(=O)Nc2ccc(O)c(Sc3nc4ccccc4s3)c2)ccc1Cl,n,n,u,n,x,
COc1cc(N2CCC(O)CC2)ccc1Nc1nc(Nc2ccccc2S(=O)(=O)C(C)C)c2[nH]cnc2n1,n,x,n,x,u,
Nc1ncnc2c([C@@H]3N[C@H](CO)[C@@H](O)[C@H]3O)c[nH]c12,n,x,u,x,x,
Cc1ccsc1CN(C)c1ncnc2ccc(-c3ccc(COC(=O)N(C)C)o3)cc12,x,x,x,x,x,CLK4 inh=1.5µM
Cc1ccc([N+](=O)[O-])cc1S(=O)(=O)N(C)/N=C/c1cnc2ccc(Br)cn12,n,x,n,x,x,
COc1cccc(C(=O)NCCNc2nc3cc(C)cc(C)c3cc2C#N)c1,n,x,n,x,u,
O=C(NCCc1ccccc1)c1nn(-c2ccccc2F)nc1CO,n,n,n,n,x,
CCNC(=O)c1ccc(-c2ccc3ncnc(NCCc4cnc[nH]4)c3c2)o1,n,x,x,x,x,CLK4 inh=1.3µM
Cc1ccnc(NC(=S)N2CCN(c3cc(F)cc(Cl)c3)CC2)c1,x,x,x,x,x,Sfp PPTase inh=1.2µM;HM489 growth=15µM;Sfp PPTase gel=10µM;Sfp SAR2=1.6µM;HSD17B4 counter=n;ALDH1A1 counter=7.6µM
Cc1ccnc(NC(=S)N2CC3CN(c4ncc(C(F)(F)F)cc4Cl)CC3C2)c1 (configuration not stated),u,x,x,x,x,Sfp PPTase inh=0.58µM;Sfp SAR2=1.3µM;hGST A1-1 inh=n;HSD17B4 counter=n;ALDH1A1 counter=0.38µM
C=C[C@H]1[C@H](O[C@@H]2O[C@H](CO[C@@H]3OC[C@](O)(CO)[C@H]3O)[C@@H](O)[C@H](O)[C@H]2O)OC=C2C(=O)OCC[C@H]21,n,x,n,x,x,

# Bioassay records deposited in PubChem by National Center for Advancing Translational Sciences (NCATS).
